The record followed here is PubChem BioAssay AID588335 (The Scripps Research Institute Molecular Screening Center, 2011).

Screen size: about 360,000 compounds; about 4,500 (1.2%) were called active. Cut-off read from the data, not from the text of the source: active = inhibition above about 30%; inactive = the rest. The entries come from a sample that favours actives as a whole.

The nature of this assay: inhibition of GDH and TPI enzymes – biochemical, absorbance, full deck, artefact control for M. tuberculosis FBA inhibitor project, primary screen (AID 588335).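 Note: 0% = DMSO wells and 100% = wells lacking the enzyme.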 The note with it: GDH-TPI coupled enzyme counterscreen, NADH absorbance; at 4.8 µM; hits give high values. For orientation: Counterscreens check selectivity or assay interference.
By inhibition is commonly meant the change of the read-out against control, counted positive when it falls. For the compound `O=C(Nc1ccc(F)c([N+](=O)[O-])c1)C1CCCO1` (stereo not drawn), the inhibition was 7.32% (inactive). Regarding `c1ccc2[nH]c(-c3nc4ccccc4[nH]3)nc2c1`, the inhibition is 36.1% (active). Regarding `COCCN(CCOC)S(=O)(=O)c1ccc(/C(O)=C(\C#N)c2nc3ccccc3[nH]2)cc1`, the inhibition was 42.7% (active). The result for `COc1ccc(C2CC(=O)Oc3ccc(C(C)(C)C)cc32)cc1` (stereo not drawn) reads 10.2% (inactive); that for `COc1ccc(NC(=O)CCCNC(=O)Cn2cnc3sc4c(c3c2=O)CCCC4)cc1OC`, 4.67% (inactive).

Take `COc1cccc(C2/C(=C(/O)c3ccc(F)cc3)C(=O)C(=O)N2CCN(C)C)c1` (stereo not drawn): the inhibition was 10.2% (inactive). In the case of `Oc1ccc(C2Nc3cccc4cccc(c34)N2)cc1`, the inhibition was 32.9% (active). The result for `CSc1ccccc1NC(=O)c1cc(Cl)sc1Cl` reads -10.3% (inactive); that for `CCC1=C(OC(=O)N(CC)CC)N2C(=O)OC(=NCC3CC3)[C@]2(C)[C@H]2C1=CC[C@H]1C(=O)N(CC(=O)OC)C(=O)[C@H]12`, 9.36% (inactive). `CCOc1ccc2ccccc2c1/C=N/NC(=O)c1c(C)cc(C)[nH]c1=O`: the inhibition was 11.8% (inactive). The result for `CCN(/N=C/c1ccccc1)c1cc(=O)n(C)c(=O)[nH]1` reads 36.7% (active); that for `Cc1[nH]c(=O)c(C(=O)/C=C/c2ccccc2)c2c1CCCC2`, 12.9% (inactive). Regarding `COc1ccc2c(c1)c(C(=O)N/N=C/c1cccs1)c(C)n2C`, the inhibition was 38.7% (active). For the compound `CCn1cc(/C=C(\NC(=O)c2cc(OC)c(OC)c(OC)c2)C(=O)N2CCN(C)CC2)c2ccccc21`, the inhibition is 27.5% (inactive). Take `Cc1cc(C)nc(N/N=C/c2c(CO)cnc(C)c2O)n1`: the inhibition was 16.2% (inactive). As to `Brc1ccc(CN2CC[C@H]3C=CCc4cccc(c43)C2)cc1`, the inhibition was 6.9% (inactive). Take `O=C(CCNS(=O)(=O)c1ccc(Br)s1)NCc1ccccc1Cl`: the inhibition is -5.73% (inactive). On to `CCCCCCCC(=O)OC(CN1CCCCCC1)CN1CCCC1=O` (stereo not drawn), for which the inhibition was 4.02% (inactive). In the case of `COc1cc2c(cc1OC)/C(=C/C(=O)c1ccc(NC(C)=O)cc1)NCC2`, the inhibition is 14% (inactive).

As to `O=C(Nc1nnc(Cc2ccc(Cl)cc2)s1)c1ccncc1`, the inhibition was 16.2% (inactive). Take `CCSC(C)CC1C/C(=N/O)c2c(C)noc2C1` (stereo not drawn): the inhibition was -6.62% (inactive).

Turning to `Cc1ccccc1N1CC(c2nc3ccccc3[nH]2)CC1=O` (stereo not drawn), the inhibition was 2.42% (inactive). Take `CN(Cc1ccccc1)C(=O)C(=O)c1cn(CC(=O)N2CCCC2)c2ccccc12`: the inhibition is 13.8% (inactive). In the case of `Cn1c(-c2ccc(C(=O)c3ccccc3)s2)nc2ccccc21`, the inhibition was 38.1% (active). The result for `NC(=O)CCC(NS(=O)(=O)c1ccc(Cl)cc1)C(=O)NCc1ccccc1Cl` (stereo not drawn) reads 5.93% (inactive). As for `O=S(=O)(Nc1ccccc1)c1ccc(NS(=O)(=O)c2cccs2)cc1`, the inhibition was 14.9% (inactive). With `O=C(Nc1ccc(OC(F)(F)F)cc1)c1ccc2c(c1)no[n+]2[O-]`, the inhibition is 4.41% (inactive). For the compound `CC(=O)c1sc(NC(=O)c2ccc(C)cc2)nc1C`, the inhibition was 31.3% (active).

Turning to `CC(=O)Nc1ccc(S(=O)(=O)Nc2nc3n(n2)C(c2ccccc2)CC(=O)N3)cc1` (stereo not drawn), the inhibition is 0.72% (inactive). As to `CCN(C(=O)Nc1cccc2ccccc12)c1ccccc1`, the inhibition was 3.9% (inactive). Turning to `CC1CCN(C(=O)c2ccc(S(=O)(=O)Cc3cc(F)ccc3F)c([N+](=O)[O-])c2)CC1`, the inhibition is 2.21% (inactive). In the case of `COc1ccc(CCNC(=S)N2CCN(S(=O)(=O)c3ccc(F)cc3)CC2)cc1`, the inhibition was 1.03% (inactive). For `CCN(c1ccc(NC(=O)COC(=O)CCc2nc3ccccc3n2-c2ccccc2)cc1)C(C)C`, the inhibition is 8.52% (inactive). The result for `COc1ccc(Cl)cc1C=CC=NNC(=O)c1ccncc1` reads 50% (active); that for `CCN(CC)C(=O)C(C)N1c2cccc3cccc(c23)S1(=O)=O` (stereo not drawn), 9.73% (inactive). With `Cc1ccccc1C(CC(=O)c1cccs1)C(C#N)C#N` (stereo not drawn) the figure was 0% (inactive); with `O=C(Oc1cccc(NC2=NS(=O)(=O)c3ccccc32)c1)c1ccncc1`, 0.95% (inactive); with `CCN(CC)C(=O)c1sc(NC(=O)c2ccco2)c(C#N)c1C`, 33.3% (active). Turning to `CCCCN(C(=O)c1ccc2ccccc2c1)c1c(N)n(CCCC)c(=O)[nH]c1=O`, the inhibition was 1.27% (inactive). With `Cc1cc(Cl)ccc1C(=O)C1CCCN(C(=O)c2ccc3c(c2)OCO3)C1` (stereo not drawn) the figure was 4.42% (inactive); with `CN(Cc1ccccc1)C(=O)COC(=O)/C=C/c1ccc2c(c1)OCO2`, 35% (active). Take `CN(C(=O)c1cccc(NC(=O)Cc2ccc([N+](=O)[O-])cc2)c1)C1CCC1`: the inhibition is 6.17% (inactive). With `CN1CCN(C(=O)/C(=C\c2cccs2)NC(=O)c2cccs2)CC1` the figure was 30.9% (active); with `O=C1N=C(N2CCOCC2)CS1`, -6.56% (inactive); with `Cc1ccc(-n2c(SCC(=O)NCCC3=CCCCC3)nc3n[nH]c(C)c3c2=N)cc1Cl`, -1.52% (inactive). The result for `CCOc1cccc2cc(C(=O)OCC(=O)Nc3c(C)cccc3CC)c(=O)oc12` reads 11.9% (inactive); that for `COc1cc(C(F)(F)F)nc2c(Br)c(C(C)(C)C)nn12`, 11.5% (inactive); that for `CC(C=Cc1ccccc1)=NNS(=O)(=O)c1ccc([N+](=O)[O-])cc1`, 25.4% (inactive). With `CN1CCCc2cc(C#N)c(=O)[nH]c21` the figure was 34.1% (active); with `Cn1c(SCC(=O)Nc2ccc(Cl)cc2)nc(O)cc1=O`, 4.39% (inactive); with `CC(/C=N/NC(=O)c1cc(-c2ccc3ccccc3c2)n[nH]1)=C\c1ccco1`, 17% (inactive). As to `CCCNC(=O)N1CCC(c2ccc3c(c2)OCO3)CC1`, the inhibition is -5.17% (inactive). For `C[C@@H]1O[C@@H](OC[C@H]2O[C@@H](Oc3c(-c4ccc(O)cc4)oc4cc(O)cc(O)c4c3=O)[C@H](O)[C@@H](O)[C@@H]2O)[C@H](O)[C@H](O)[C@H]1O`, the inhibition was 17.6% (inactive). On to `COc1cccc(/C=C(/CC(=O)Nc2ccc(N3CCOCC3)cc2)c2nc3ccccc3s2)c1`, for which the inhibition was 32.1% (active). As to `COc1ccc(CCC(=O)Nc2ccc(Cl)c(S(=O)(=O)N3CCOCC3)c2)cc1OC`, the inhibition was 5.73% (inactive).

Consider `CN(CCc1ccccc1)C(=O)c1cccc(NC(=O)Cc2cccc(NC(=O)C3CCCN(C(=O)C4CCC4)C3)c2)c1` (stereo not drawn), for which the inhibition was 4.55% (inactive).

In the case of `CCOc1ccc(C(=O)NCC(=O)N2CCCCCCC2)cc1OCC`, the inhibition was -2.14% (inactive). For the compound `CCCCOc1ccc(C(=O)N/C(=C/C=C/c2ccccc2)C(=O)N2CCOCC2)cc1`, the inhibition was 20.1% (inactive). With `CCN(CC(=O)NC(=O)NCc1ccccc1)Cc1nc2ccccc2c(=O)[nH]1` the figure was -1.22% (inactive); with `Cc1ccc(-c2cc(C(=O)N/N=C/C=C/c3ccco3)c3ccccc3n2)cc1C`, 52.1% (active); with `O=C(NCc1ccco1)/C(=C/c1ccco1)NC(=O)c1ccccc1`, -7.41% (inactive). Turning to `CN(C)c1ccc(-c2nnc(-c3cccnc3)o2)cc1`, the inhibition was 30% (inactive). `O=C1C(=O)N(CCN2CCOCC2)C(c2cccc(Cl)c2)/C1=C(/O)c1ccc2c(c1)OCO2` (stereo not drawn): the inhibition was 17.7% (inactive). Turning to `C[C@H](NC(=O)C1CCN(S(=O)(=O)c2ccccc2)CC1)C(=O)NCc1ccccc1`, the inhibition was -5.08% (inactive). For `COc1ccc(N(CC(=O)N/N=C/c2cccs2)S(=O)(=O)c2ccc(OC)c(OC)c2)cc1`, the inhibition is 7.97% (inactive).

As for `CCn1c(SCC(=O)Nc2ccc(Br)cc2)nc2sc3c(c2c1=O)CCN(C)C3`, the inhibition is 6.95% (inactive).

As for `CN(C)CCn1c(=S)[nH]c2ccc(Cl)cc2c1=O`, the inhibition is 32.9% (active). With `Cn1c(=O)c2c(-c3cccc(Br)c3)c(C#N)c(N)nc2n(C)c1=O` the figure was 32.1% (active). For `O=C(CCS(=O)(=O)c1cccc2nsnc12)N1CCN(c2ccccc2F)CC1`, the inhibition is 19.6% (inactive). As for `Nc1cc(C(=O)N2CCN(c3ccccc3Cl)CC2)ccc1N1CC2CC(C1)c1cccc(=O)n1C2` (stereo not drawn), the inhibition was 8.04% (inactive).

As to `CCOc1cc(/C=N/NC(=O)c2ccncc2)cc(Br)c1O`, the inhibition is 0% (inactive). As for `Cc1sc(NC(=O)C2=COCCO2)c(C#N)c1C`, the inhibition was 13.8% (inactive). Turning to `CN1C(=O)c2ccc(NC(=O)c3c(F)c(F)c(F)c(F)c3F)cc2C1=O`, the inhibition was 10.2% (inactive).

Regarding `CC(C)c1ccc(S(=O)(=O)N2CCN(C(=O)CN3C(=O)NC(C)(c4ccccc4)C3=O)CC2)cc1` (stereo not drawn), the inhibition was -2.79% (inactive). For `Cc1ccc2c(c1)C1C[N+](C)(CC(=O)c3ccccc3)CCC1N2C(=O)c1ccccc1Cl` (stereo not drawn), the inhibition is -8.62% (inactive). As to `CCOC(=O)c1c(C)[nH]c(C)c1C(=O)CSc1nc(N)cc(N)n1`, the inhibition is 5.66% (inactive). Consider `COc1ccc(CNC(=O)c2ccc(Br)s2)cc1OC`, for which the inhibition is -1.03% (inactive). Take `O=C(CCCCO)c1ccc(O)c(Cl)c1`: the inhibition is 29.1% (inactive). With `C/C(=N\Nc1cccc(C(=O)O)c1)c1ccc2c(c1)Nc1ccccc1S2` the figure was 7.28% (inactive). `O=C1C(=O)N(CCCN2CCOCC2)C(c2ccc([N+](=O)[O-])cc2)/C1=C(\O)c1ccc2c(c1)OCCO2` (stereo not drawn): the inhibition was 33.9% (active). `C=CCn1c(Cn2nnc3ccccc32)nnc1SCC(=O)N/N=C/c1cc(Br)cc(OC)c1O`: the inhibition was 33.8% (active). As for `O=S(=O)(NCc1ccccc1Cl)c1cnc[nH]1`, the inhibition was 5.02% (inactive). The result for `COc1ccc(CCNC(=O)COC(=O)Cc2cccc(F)c2)cc1` reads -8.97% (inactive). Regarding `O=C(CN1CCN(S(=O)(=O)c2cc(Cl)ccc2Cl)CC1)c1ccc(O)c(O)c1`, the inhibition was 18.1% (inactive). The result for `O=c1c2ccccc2nc2n1C(CSCc1ccccc1)CS2` (stereo not drawn) reads 2.03% (inactive); that for `Cc1cc(OC(=O)c2ccccc2)c([N+](=O)[O-])c(=O)[nH]1`, 3.89% (inactive); that for `COc1ccc(/C=N/Nc2ncnc3sc4c(c23)CCCC4)cc1O`, 34.2% (active).

On to `COc1cccc(N2CCN(c3ccc4nnc(CCC(=O)N5CCN(C)CC5)n4n3)CC2)c1`, for which the inhibition was -6.09% (inactive).

For the compound `Cc1cc(-c2ccccc2)nc(N2CCC(C(=O)NC34CC5CC(CC(C5)C3)C4)CC2)n1`, the inhibition was -1.41% (inactive).

Take `CCc1ccc(-c2cc3c(=O)n(CC(=O)NCCCN4CCN(Cc5ccccc5)CC4)nc(C)n3n2)cc1`: the inhibition was 5.56% (inactive). With `O=C(Nc1nnc(S(=O)(=O)N2CCCCCC2)s1)c1cccc(Br)c1` the figure was 16.8% (inactive).

In the case of `O=C(NCCCN1CCCCCC1)c1ccc(N2CCCC2=O)cc1`, the inhibition is 3.81% (inactive). Regarding `CCCCNC(=O)N1CCN(S(C)(=O)=O)CC1`, the inhibition was -0.96% (inactive).
